Results from the supplement of paper PMC8728848.
The sample as a whole holds a higher share of the strongest signals than the screen did.

Columns and labels:
Assay in all cases: glycan array binding signal (z-score within array); higher = stronger binding
Details in all cases: glycan notation: IUPAC condensed, linker removed
[1] = biological target: Fuc(a1-2)Gal(b1-3)GalNAc(b1-3)Gal(a1-4)Gal(b1-4)Glc
In short: (§1)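 Arrays were curated from the Consortium for Functional Glycomics database, 3228 in total, and kept only where the protein sequence was available. Binding is expressed as a within-array Z-score. This score was averaged across arrays of the same protein sequence at different concentrations or buffers and across linkers, and negative values can be read as non-binding.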

[2] = biological target: Fuc(a1-2)Gal(b1-3)GlcNAc(b1-3)[Fuc(a1-3)[Gal(b1-4)]GlcNAc(b1-6)]Gal(b1-4)Glc
In short: as §1

[3] = biological target: Fuc(a1-2)Gal(b1-3)[Fuc(a1-4)]GlcNAc(b1-2)Man(a1-3)[Fuc(a1-2)Gal(b1-3)[Fuc(a1-4)]GlcNAc(b1-2)Man(a1-6)]Man(b1-4)GlcNAc(b1-4)GlcNAc
In short: as §1

[4] = biological target: Fuc(a1-2)Gal(b1-3)[Fuc(a1-4)]GlcNAc(b1-3)[Fuc(a1-3)[Gal(b1-4)]GlcNAc(b1-6)]Gal(b1-4)Glc
In short: as §1

[5] = biological target: Fuc(a1-2)Gal(b1-4)[Fuc(a1-3)]GlcNAc(b1-2)[Fuc(a1-2)Gal(b1-4)[Fuc(a1-3)]GlcNAc(b1-4)]Man(a1-3)[Fuc(a1-2)Gal(b1-4)[Fuc(a1-3)]GlcNAc(b1-2)Man(a1-6)]Man(b1-4)GlcNAc(b1-4)GlcNAc
In short: as §1

[6] = biological target: Fuc(a1-2)[GalNAc(a1-3)]Gal(b1-3)GlcNAc(b1-2)Man(a1-3)[Fuc(a1-2)[GalNAc(a1-3)]Gal(b1-3)GlcNAc(b1-2)Man(a1-6)]Man(b1-4)GlcNAc(b1-4)[Fuc(a1-6)]GlcNAc
In short: as §1

[7] = biological target: Fuc(a1-2)[GalNAc(a1-3)]Gal(b1-3)GlcNAc(b1-3)GalNAc
In short: as §1

[8] = biological target: Fuc(a1-2)[GalNAc(a1-3)]Gal(b1-4)GlcNAc(b1-3)Gal(b1-4)GlcNAc(b1-3)Gal(b1-4)GlcNAc
In short: as §1

[9] = biological target: Gal(a1-3)Gal(b1-4)GlcNAc(b1-3)GalNAc
In short: as §1

[10] = biological target: Gal(a1-3)Gal(b1-4)[Fuc(a1-3)]GlcNAc(b1-2)Man(a1-3)[Gal(a1-3)Gal(b1-4)[Fuc(a1-3)]GlcNAc(b1-2)Man(a1-6)]Man(b1-4)GlcNAc(b1-4)GlcNAc
In short: as §1

[11] = biological target: Gal(a1-4)Gal(b1-4)GlcNAc(b1-3)Gal(b1-4)Glc
In short: as §1

[12] = biological target: Gal(b1-2)Gal
In short: as §1

[13] = biological target: Gal(b1-3)Gal(b1-4)GlcNAc
In short: as §1

[14] = biological target: Gal(b1-3)GlcNAc(b1-3)Gal(b1-4)Glc
In short: as §1

[15] = biological target: Gal(b1-3)GlcNAc(b1-3)Gal(b1-4)GlcNAc
In short: as §1

[16] = biological target: Gal(b1-3)[Fuc(a1-4)]GlcNAc(b1-2)Man(a1-3)[Gal(b1-3)[Fuc(a1-4)]GlcNAc(b1-2)Man(a1-6)]Man(b1-4)GlcNAc(b1-4)GlcNAc
In short: as §1

[17] = biological target: Gal(b1-3)[Neu5Ac(a2-6)]GalNAc
In short: as §1

[18] = biological target: Gal(b1-4)GlcNAc
In short: as §1

[19] = biological target: Gal(b1-4)GlcNAc(b1-2)Man(a1-3)[Gal(b1-4)GlcNAc(b1-2)Man(a1-6)]Man(b1-4)GlcNAc(b1-4)GlcNAc
In short: as §1

[20] = biological target: Gal(b1-4)GlcNAc(b1-3)Gal(b1-4)Glc
In short: as §1

[21] = biological target: Gal(b1-4)GlcNAc(b1-3)[GlcNAc(b1-6)]Gal(b1-4)GlcNAc
In short: as §1

[22] = biological target: Gal(b1-4)GlcNAc(b1-6)Gal(b1-4)GlcNAc(b1-6)GalNAc
In short: as §1

[23] = biological target: Gal3S(b1-3)GalNAc
In short: as §1

[24] = biological target: GalNAc(b1-3)Gal(a1-4)Gal(b1-4)GlcNAc(b1-3)Gal(b1-4)Glc
In short: as §1

[25] = biological target: GalNAc(b1-3)GalNAc
In short: as §1

[26] = biological target: Glc(a1-4)Glc
In short: as §1

[27] = biological target: GlcNAc(a1-4)Gal(b1-3)GlcNAc
In short: as §1

[28] = biological target: GlcNAc(a1-4)Gal(b1-4)GlcNAc(b1-3)Gal(b1-4)GlcNAc
In short: as §1

[29] = biological target: GlcNAc(a1-6)Gal(b1-4)GlcNAc
In short: as §1

[30] = biological target: GlcNAc(b1-2)Man(a1-3)[GlcNAc(b1-2)Man(a1-6)]Man(b1-4)GlcNAc(b1-4)[Fuc(a1-6)]GlcNAc
In short: as §1

[31] = biological target: GlcNAc(b1-3)Gal
In short: as §1

[32] = biological target: GlcNAc(b1-3)Gal(b1-4)Glc
In short: as §1

[33] = biological target: GlcNAc(b1-3)Gal(b1-4)GlcNAc
In short: as §1

[34] = biological target: GlcNAc(b1-3)[GlcNAc(b1-6)]Gal(b1-4)GlcNAc
In short: as §1

[35] = biological target: GlcNAc(b1-3)[GlcNAc(b1-6)]GlcNAc(b1-4)GlcNAc
In short: as §1

[36] = biological target: GlcNAc3Prop(b1-4)GlcNAc
In short: as §1

[37] = biological target: Neu5Ac(a2-3)Gal(b1-4)GlcNAc(b1-3)Gal
In short: as §1

[38] = biological target: Neu5Ac(a2-3)Gal(b1-4)[Fuc(a1-3)]GlcNAc6S
In short: as §1

[39] = biological target: Neu5Ac(a2-3)Gal6S(b1-4)GlcNAc
In short: as §1

[40] = biological target: Neu5Ac(a2-3)Gal6S(b1-4)[Fuc(a1-3)]GlcNAc
In short: as §1

[41] = biological target: Neu5Ac(a2-3)[GalNAc(b1-4)]Gal(b1-4)Glc
In short: as §1

[42] = biological target: Neu5Ac(a2-3)[GalNAc(b1-4)]Gal(b1-4)GlcNAc
In short: as §1

[43] = biological target: Neu5Ac(a2-6)Gal(b1-4)GlcNAc(b1-2)Man(a1-3)Man(b1-4)GlcNAc(b1-4)GlcNAc
In short: as §1

[44] = biological target: Neu5Ac(a2-6)Gal(b1-4)GlcNAc(b1-2)Man(a1-6)Man(b1-4)GlcNAc(b1-4)GlcNAc
In short: as §1

[45] = biological target: Neu5Ac(a2-8)Neu5Ac(a2-8)Neu5Ac
In short: as §1

[46] = biological target: Neu5Ac(b1-6)GalNAc
In short: as §1

B1: F17aG (Escherichia coli), Q99003 (protein)
chain: MTNFYKVFLAVFILVCCNISQAAVSFIGSTENDVGPSLGSYSRTHAMDNLPFVYDTRNKIGYQNANVWHISKGFCVGLDGKVDLPVVGSLDGQSIYGLTEEVGLLIWMGDTKYSRGTAMSGNSWENVFSGWCVGANTASTQGLSVRVTPVILKRNSSARYSVQKTSIGSIRMRPYNGSSAGSVQTTVNFSLNPFTLNDTVTSCRLLTPSAVNVSLAAISAGQLPSSGDEVVAGTTSLKLQCDAGVTVWATLTDATTPSNRSDILTLTGASTATGVGLRIYKNTDSTPLKFGPDSPVKGNENQWQLSTGTETSPSVRLYVKYVNTGEGINPGTVNGISTFTFSYQ
- glycan array binding signal (z-score) [1]: -0.23
- glycan array binding signal (z-score) [2]: -0.148
- glycan array binding signal (z-score) [3]: -0.169
- glycan array binding signal (z-score) [4]: -0.139
- glycan array binding signal (z-score) [5]: -0.163
- glycan array binding signal (z-score) [6]: -0.143
- glycan array binding signal (z-score) [7]: -0.113
- glycan array binding signal (z-score) [8]: 0.023
- glycan array binding signal (z-score) [9]: -0.168
- glycan array binding signal (z-score) [10]: -0.157
- glycan array binding signal (z-score) [11]: -0.154
- glycan array binding signal (z-score) [12]: -0.25
- glycan array binding signal (z-score) [13]: -0.151
- glycan array binding signal (z-score) [14]: -0.252
- glycan array binding signal (z-score) [15]: -0.236
- glycan array binding signal (z-score) [16]: -0.119
- glycan array binding signal (z-score) [17]: -0.205
- glycan array binding signal (z-score) [18]: -0.14
- glycan array binding signal (z-score) [19]: -0.254
- glycan array binding signal (z-score) [20]: -0.147
- glycan array binding signal (z-score) [21]: 1.53
- glycan array binding signal (z-score) [22]: -0.312
- glycan array binding signal (z-score) [23]: -0.244
- glycan array binding signal (z-score) [24]: -0.179
- glycan array binding signal (z-score) [25]: 1.69
- glycan array binding signal (z-score) [26]: -0.243
- glycan array binding signal (z-score) [27]: -0.089
- glycan array binding signal (z-score) [28]: -0.182
- glycan array binding signal (z-score) [29]: -0.243
- glycan array binding signal (z-score) [30]: -0.17
- glycan array binding signal (z-score) [31]: 3.9
- glycan array binding signal (z-score) [32]: 8.79
- glycan array binding signal (z-score) [33]: 4.77
- glycan array binding signal (z-score) [34]: 5.68
- glycan array binding signal (z-score) [35]: 2.15
- glycan array binding signal (z-score) [36]: 11.7
- glycan array binding signal (z-score) [37]: -0.158
- glycan array binding signal (z-score) [38]: 0.084
- glycan array binding signal (z-score) [39]: -0.233
- glycan array binding signal (z-score) [40]: -0.245
- glycan array binding signal (z-score) [41]: 0.025
- glycan array binding signal (z-score) [42]: -0.241
- glycan array binding signal (z-score) [43]: -0.177
- glycan array binding signal (z-score) [44]: -0.167
- glycan array binding signal (z-score) [45]: -0.234
- glycan array binding signal (z-score) [46]: -0.34
